In PubChem BioAssay:
Activity calls are given as the source filed them.

What was measured:
[1] = tested on: PRMT1 (protein arginine N-methyltransferase 1); experiment: small molecules binding arginine methyltransferase PRMT1 – biochemical, small-molecule microarray, 635 nm fluorescence, primary screen (AID 1088); conditions: higher = more signal;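 further: binding of Prmt1 protein to compounds spotted on small-molecule microarray slides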
[2] = growth effects on S. cerevisiae YJM789 – YJM789 clinical isolate, OD600, 24 h, basal, primary screen (AID 1089); conditions: higher = more signal, called active from +8 up or from −8 down;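 further: growth of clinical yeast isolate S. cerevisiae YJM 789 seeded 1000 cells per well; test concentration not given here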
[3] = S. pombe growth modifiers, basal conditions – strain 972, OD600, 24 h, no modulator, primary screen (AID 1090);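 further: basal condition with compound alone and no growth modifier present; test concentration not given here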; conditions: S. pombe 972 growth, higher = more signal, called active from +8 up or from −8 down
[4] = budding yeast growth modifiers under rapamycin – strain BY4716, OD600, 96 h, primary screen (AID 1091); further: test concentration not given here; conditions: S. cerevisiae BY4716 + rapamycin, higher = more signal, called active from +8 up or from −8 down
[5] = molecular target: Torsin-1A-interacting protein 2 (Homo sapiens) (UniProt Q8NFQ8); experiment: small molecules binding lysate-expressed LULL1 – cell lysate, human LULL1 lysate, 635/667 nm fluorescence, primary screen (AID 1092); conditions: small-molecule microarray, hLULL1 lysate binding, 635 nm fluorescence; higher = more signal;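 further: probe is lysate of COS7 cells overexpressing human LULL1; score merges per-feature 667 nm fluorescence with signal-to-noise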
Chain of Torsin-1A-interacting protein 2 (Homo sapiens) (Q8NFQ8 whole entry, looked up): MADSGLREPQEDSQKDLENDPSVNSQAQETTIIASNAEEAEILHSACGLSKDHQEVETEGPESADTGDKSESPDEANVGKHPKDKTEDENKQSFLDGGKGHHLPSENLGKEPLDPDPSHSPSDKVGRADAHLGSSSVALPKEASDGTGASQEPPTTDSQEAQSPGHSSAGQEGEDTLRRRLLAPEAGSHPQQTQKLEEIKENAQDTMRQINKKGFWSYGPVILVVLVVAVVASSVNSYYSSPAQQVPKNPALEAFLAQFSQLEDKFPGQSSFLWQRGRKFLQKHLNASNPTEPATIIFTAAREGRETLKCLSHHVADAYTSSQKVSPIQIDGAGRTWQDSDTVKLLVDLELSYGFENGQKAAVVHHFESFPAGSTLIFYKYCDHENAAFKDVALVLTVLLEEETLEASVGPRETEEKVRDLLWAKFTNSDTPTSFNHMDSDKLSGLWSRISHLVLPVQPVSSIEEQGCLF

[6] = optical density change of DRC41 E. coli – strain DRC41, OD650, 24 h, E. coli filamentation project, primary screen (AID 1093);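 further: MC1000 strain lacking acrAB efflux and sulA so SOS filamentation is blocked; test concentration not given here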; conditions: E. coli DRC41 growth, higher = more signal, called active from +8 up or from −8 down
[7] = probe aLefty2 binding to arrayed compounds – biochemical, biotinylated probe, 635/667 nm fluorescence, primary screen (AID 1094); conditions: small-molecule microarray, higher = more signal;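 further: score merges spot fluorescence near 667 nm with spot signal-to-noise ratio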
[8] = tested on: Noggin (protein binding on small-molecule microarray); experiment: small molecules binding Noggin protein – biochemical, 635/667 nm fluorescence, primary screen (AID 1095); conditions: 635 nm fluorescence, higher = more signal;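 further: score merges 667 nm feature fluorescence with signal to noise over triplicate slides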
[9] = molecular target: Neurogenic locus notch homolog protein 3 (Homo sapiens) (UniProt Q9UM47); experiment: small molecules binding NOTCH3 protein – biochemical, 635/667 nm fluorescence, primary screen (AID 1096); conditions: small-molecule microarray, 635 nm fluorescence, higher = more signal
Chain of Neurogenic locus notch homolog protein 3 (Homo sapiens) (Q9UM47 whole entry, looked up): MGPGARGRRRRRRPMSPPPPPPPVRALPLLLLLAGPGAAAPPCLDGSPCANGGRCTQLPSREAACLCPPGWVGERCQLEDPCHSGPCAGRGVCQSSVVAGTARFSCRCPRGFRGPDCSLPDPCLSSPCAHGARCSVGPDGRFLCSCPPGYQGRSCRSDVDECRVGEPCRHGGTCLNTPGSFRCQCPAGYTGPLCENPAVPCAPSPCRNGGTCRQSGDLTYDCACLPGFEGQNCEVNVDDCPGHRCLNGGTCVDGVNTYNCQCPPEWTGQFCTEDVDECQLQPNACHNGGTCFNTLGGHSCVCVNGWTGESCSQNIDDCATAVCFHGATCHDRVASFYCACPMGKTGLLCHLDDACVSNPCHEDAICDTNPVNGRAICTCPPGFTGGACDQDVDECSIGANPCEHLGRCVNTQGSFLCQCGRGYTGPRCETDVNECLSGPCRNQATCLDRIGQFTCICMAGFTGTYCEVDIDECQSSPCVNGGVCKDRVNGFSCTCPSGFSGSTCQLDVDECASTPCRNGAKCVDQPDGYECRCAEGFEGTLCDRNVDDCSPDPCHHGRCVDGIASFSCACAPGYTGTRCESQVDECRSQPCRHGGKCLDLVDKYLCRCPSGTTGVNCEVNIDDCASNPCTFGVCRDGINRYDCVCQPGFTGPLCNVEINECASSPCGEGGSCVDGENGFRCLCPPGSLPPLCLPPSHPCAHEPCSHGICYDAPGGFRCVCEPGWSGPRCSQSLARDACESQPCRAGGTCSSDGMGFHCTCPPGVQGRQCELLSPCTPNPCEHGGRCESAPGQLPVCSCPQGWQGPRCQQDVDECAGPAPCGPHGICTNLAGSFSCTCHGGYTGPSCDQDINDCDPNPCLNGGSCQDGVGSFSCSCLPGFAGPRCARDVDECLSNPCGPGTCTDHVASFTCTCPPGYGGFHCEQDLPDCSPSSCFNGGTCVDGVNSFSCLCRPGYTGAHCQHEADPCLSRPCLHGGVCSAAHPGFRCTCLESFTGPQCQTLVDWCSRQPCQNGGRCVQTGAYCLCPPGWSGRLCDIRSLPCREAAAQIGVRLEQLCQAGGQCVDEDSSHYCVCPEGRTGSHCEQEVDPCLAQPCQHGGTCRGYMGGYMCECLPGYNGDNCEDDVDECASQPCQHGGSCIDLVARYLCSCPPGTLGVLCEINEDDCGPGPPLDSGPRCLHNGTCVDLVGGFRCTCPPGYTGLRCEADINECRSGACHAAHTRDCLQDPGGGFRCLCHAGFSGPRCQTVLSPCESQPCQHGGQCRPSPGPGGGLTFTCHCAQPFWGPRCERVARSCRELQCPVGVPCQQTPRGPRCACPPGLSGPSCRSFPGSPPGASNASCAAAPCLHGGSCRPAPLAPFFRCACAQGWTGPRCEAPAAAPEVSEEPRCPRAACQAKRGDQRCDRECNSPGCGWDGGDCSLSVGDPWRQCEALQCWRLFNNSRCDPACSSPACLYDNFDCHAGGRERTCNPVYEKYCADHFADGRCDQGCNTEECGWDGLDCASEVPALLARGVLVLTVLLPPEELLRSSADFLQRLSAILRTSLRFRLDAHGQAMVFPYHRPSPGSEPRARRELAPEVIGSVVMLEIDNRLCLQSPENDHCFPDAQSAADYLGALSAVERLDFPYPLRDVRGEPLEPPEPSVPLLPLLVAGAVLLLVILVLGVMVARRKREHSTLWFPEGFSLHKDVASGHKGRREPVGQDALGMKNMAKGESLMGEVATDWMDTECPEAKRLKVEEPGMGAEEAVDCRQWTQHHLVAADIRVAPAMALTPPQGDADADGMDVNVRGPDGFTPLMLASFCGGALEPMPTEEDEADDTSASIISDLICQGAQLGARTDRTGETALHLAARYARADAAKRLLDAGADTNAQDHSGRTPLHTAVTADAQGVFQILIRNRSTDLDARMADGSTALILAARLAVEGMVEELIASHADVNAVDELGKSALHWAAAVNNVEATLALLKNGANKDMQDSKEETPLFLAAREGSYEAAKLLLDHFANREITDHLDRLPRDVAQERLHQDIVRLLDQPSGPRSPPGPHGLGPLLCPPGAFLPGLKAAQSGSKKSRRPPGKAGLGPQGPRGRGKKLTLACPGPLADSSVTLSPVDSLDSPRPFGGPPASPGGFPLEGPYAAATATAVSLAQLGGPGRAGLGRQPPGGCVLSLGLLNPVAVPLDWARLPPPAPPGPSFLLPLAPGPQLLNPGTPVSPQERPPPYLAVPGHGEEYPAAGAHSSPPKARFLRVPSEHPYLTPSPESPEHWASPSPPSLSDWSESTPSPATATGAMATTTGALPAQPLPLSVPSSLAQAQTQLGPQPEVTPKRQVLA

[10] = probe aEGFR binding to arrayed compounds – biochemical, biotinylated probe, 635/667 nm fluorescence, primary screen (AID 1097); conditions: small-molecule microarray, higher = more signal;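 further: probe is a biotinylated anti-EGFR antibody binding compounds printed on slides; score combines fluorescence near 667 nm and signal to noise of each spot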
[11] = tested on: Plasmodium falciparum Sir2 (PF13_0152, Sir2A); experiment: Plasmodium falciparum Sir2A binding compounds – biochemical, small-molecule microarray, 635 nm fluorescence, primary screen (AID 1098); conditions: fluorescence 635 nm, higher = more signal;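 further: score merges spot fluorescence intensity with its signal-to-noise ratio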
[12] = probe aDKK1 binding to arrayed compounds – biochemical, biotinylated probe, 635/667 nm fluorescence, primary screen (AID 1099); conditions: small-molecule microarray, higher = more signal;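 further: score merges 667nm spot fluorescence with signal to noise across triplicate slides; reference of the scale not given here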
[13] = probe aCHRDL2 binding to arrayed compounds – biochemical, biotinylated probe, 635/667 nm fluorescence, primary screen (AID 1100); conditions: small-molecule microarray, higher = more signal
[14] = change in splice reporter luminescence, either direction, cell-based, HEK293, spliceosome inhibition project, primary screen (AID 1101); conditions: HEK293 splicing luciferase reporter, 24 h, higher = more signal, called active from +8 up or from −8 down;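 further: HEK293 cells carrying a splicing-competent luciferase reporter gene; test concentration not given here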
[15] = molecular target: Fibroblast growth factor 10 (Homo sapiens) (UniProt O15520); experiment: compounds binding fibroblast growth factor 10 – biochemical, small-molecule microarray, 635 nm fluorescence, primary screen (AID 1102); conditions: FGF10 binding, fluorescence 635 nm, higher = more signal
Chain of Fibroblast growth factor 10 (Homo sapiens) (O15520 whole entry, looked up): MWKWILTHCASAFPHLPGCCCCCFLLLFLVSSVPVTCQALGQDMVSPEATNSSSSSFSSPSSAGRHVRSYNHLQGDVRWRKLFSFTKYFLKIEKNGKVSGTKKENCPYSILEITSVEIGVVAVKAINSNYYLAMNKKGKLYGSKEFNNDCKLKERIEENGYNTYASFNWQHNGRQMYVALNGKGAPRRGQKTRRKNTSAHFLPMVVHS

[16] = tested on: glycogen synthase kinase-3 (GSK3A per assay name; protocol says GSK3B); experiment: compounds binding glycogen synthase kinase-3 – biochemical, small-molecule microarray, 635 nm fluorescence, GSK3A, primary screen (AID 1103); conditions: fluorescence 635 nm, higher = more signal; further: the record names both GSK3A and GSK3B
[17] = molecular target: Epidermal growth factor receptor (Homo sapiens) (UniProt P00533); experiment: compounds binding epidermal growth factor receptor – biochemical, small-molecule microarray, 635 nm fluorescence, primary screen (AID 1104); conditions: EGFR binding, higher = more signal;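 further: score merges 667 nm emission intensity with spot signal to noise over triplicate slides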
Chain of Epidermal growth factor receptor (Homo sapiens) (P00533 whole entry, looked up): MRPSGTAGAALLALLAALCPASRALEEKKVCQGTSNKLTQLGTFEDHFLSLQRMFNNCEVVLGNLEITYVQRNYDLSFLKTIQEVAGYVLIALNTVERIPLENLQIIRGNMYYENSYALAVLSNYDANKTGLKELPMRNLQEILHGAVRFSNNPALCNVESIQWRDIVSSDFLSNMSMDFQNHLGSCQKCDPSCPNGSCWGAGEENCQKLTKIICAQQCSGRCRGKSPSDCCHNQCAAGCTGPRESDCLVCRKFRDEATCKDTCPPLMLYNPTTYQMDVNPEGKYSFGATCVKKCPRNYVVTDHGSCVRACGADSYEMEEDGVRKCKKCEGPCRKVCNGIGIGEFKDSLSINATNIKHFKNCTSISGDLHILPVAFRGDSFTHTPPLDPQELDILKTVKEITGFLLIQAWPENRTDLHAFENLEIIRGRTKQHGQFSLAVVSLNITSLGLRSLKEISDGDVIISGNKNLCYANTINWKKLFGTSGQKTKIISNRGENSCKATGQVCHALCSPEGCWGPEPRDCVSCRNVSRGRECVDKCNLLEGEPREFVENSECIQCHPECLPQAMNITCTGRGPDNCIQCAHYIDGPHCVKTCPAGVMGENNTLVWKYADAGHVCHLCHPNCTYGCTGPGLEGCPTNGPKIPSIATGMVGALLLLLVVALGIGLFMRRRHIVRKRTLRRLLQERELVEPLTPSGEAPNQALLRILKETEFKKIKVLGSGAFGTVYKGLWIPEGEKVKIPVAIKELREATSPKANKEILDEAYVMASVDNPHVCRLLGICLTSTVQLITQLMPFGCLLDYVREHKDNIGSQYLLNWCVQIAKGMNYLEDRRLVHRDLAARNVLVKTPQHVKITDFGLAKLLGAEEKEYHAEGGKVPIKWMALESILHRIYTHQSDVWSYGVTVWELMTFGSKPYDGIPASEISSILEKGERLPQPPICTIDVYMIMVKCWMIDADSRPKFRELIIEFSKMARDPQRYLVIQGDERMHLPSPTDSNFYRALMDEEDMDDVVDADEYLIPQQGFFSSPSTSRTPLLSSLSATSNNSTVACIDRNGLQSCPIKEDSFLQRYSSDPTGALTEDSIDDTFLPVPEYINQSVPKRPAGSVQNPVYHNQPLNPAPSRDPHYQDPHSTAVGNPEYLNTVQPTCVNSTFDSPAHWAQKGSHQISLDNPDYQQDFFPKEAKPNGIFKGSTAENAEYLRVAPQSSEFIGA

[18] = molecular target: Follistatin-related protein 3 (Homo sapiens) (UniProt O95633); experiment: compounds binding follistatin-related protein 3 – biochemical, small-molecule microarray, 635 nm fluorescence, primary screen (AID 1105); conditions: FSTL3 binding, higher = more signal;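 further: score merges emission near 667 nm and signal to noise per printed spot across three slides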
Chain of Follistatin-related protein 3 (Homo sapiens) (O95633 whole entry, looked up): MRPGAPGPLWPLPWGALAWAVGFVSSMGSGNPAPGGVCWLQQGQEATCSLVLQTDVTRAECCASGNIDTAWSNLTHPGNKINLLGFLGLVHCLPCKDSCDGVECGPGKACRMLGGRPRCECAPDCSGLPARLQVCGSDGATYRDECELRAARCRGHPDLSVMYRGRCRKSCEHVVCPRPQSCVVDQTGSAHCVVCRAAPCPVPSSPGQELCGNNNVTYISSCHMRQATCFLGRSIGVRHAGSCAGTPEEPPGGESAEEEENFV

[19] = molecular target: Dickkopf-related protein 1 (Homo sapiens) (UniProt O94907); experiment: small molecules binding DKK1 protein – biochemical, small-molecule microarray, 635 nm fluorescence scan, primary screen (AID 1106); conditions: higher = more signal;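 further: score merges emission near 667 nm with signal to noise over three replicate slides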
Chain of Dickkopf-related protein 1 (Homo sapiens) (O94907 whole entry, looked up): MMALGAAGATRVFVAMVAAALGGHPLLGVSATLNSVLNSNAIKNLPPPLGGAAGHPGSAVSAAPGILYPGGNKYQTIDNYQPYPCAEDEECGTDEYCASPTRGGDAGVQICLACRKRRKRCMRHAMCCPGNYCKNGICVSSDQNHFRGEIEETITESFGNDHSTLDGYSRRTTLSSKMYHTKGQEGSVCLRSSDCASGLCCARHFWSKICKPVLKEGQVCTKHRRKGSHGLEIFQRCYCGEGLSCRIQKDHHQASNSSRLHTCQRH

[20] = tested on: Inhibin beta A chain (activin A); experiment: small molecules binding activin A – biochemical, small-molecule microarray, 635 nm fluorescence scan, primary screen (AID 1107); conditions: INHBA, higher = more signal;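 further: mouse activin A protein probed at 4.33 µg/mL on printed slides; score merges bound-protein fluorescence near 667 nm with spot signal-to-noise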

SMILES | composite z-score [1] | z-score [2] | z-score [3] | z-score [4] | composite z-score [5] | z-score [6] | composite z-score [7] | composite z-score [8] | composite z-score [9] | composite z-score [10] | composite z-score [11] | composite z-score [12] | composite z-score [13] | z-score [14] | composite z-score [15] | composite z-score [16] | composite z-score [17] | composite z-score [18] | composite z-score [19] | composite z-score [20]
COc1cc2c(cc1O)C(C)N(Cc1sc3ccccc3c1Cl)CC2 (stereo not given) | -0.77 | 0.173 (inactive) | -12.3 (active) | -1.6 (inactive) | -0.0038 | 0.566 (inactive) | 0.107 | -0.417 | -0.88 | -0.2 | -0.0748 | 0.247 | 0.868 | -0.283 (inactive) | -1.16 | -0.306 | -1.27 | -0.348 | -1.56 | -0.0182
Cc1ccc(S(=O)(=O)N2[C@@H](c3ccccc3)C(C(=O)O)=CC[C@H]2c2ccc(F)cc2)cc1 | 1.26 | -0.485 (inactive) | 0.364 (inactive) | 0.311 (inactive) | 4.08 | -0.0865 (inactive) | -0.0803 | -0.0184 | 0.76 | -0.241 | -0.434 | -0.224 | 0.633 | -0.207 (inactive) | 0.876 | 1.08 | -0.882 | 0.489 | -0.757 | -1.32
Cc1ccc(S[C@]2(C(=O)NC(C)C)CC(=O)N(Cc3ccccc3)[C@@H]2c2ccc(CO)cc2I)cc1 | 1.46 | -1.12 (inactive) | -1.15 (inactive) | 0.739 (inactive) | 2.11 | 0.301 (inactive) | -0.102 | -1.44 | -0.332 | -0.0146 | 0.984 | 0.498 | 1.27 | -0.328 (inactive) | -0.284 | -0.683 | -1.27 | -0.911 | -2.57 | 1.01
COCCOC(=O)N1C(=O)[C@@]2(c3cc(C#CC4=CCCCC4)ccc31)[C@H](C(=O)N1CCCCCCC1)[C@H]1C(=O)O[C@H](c3ccccc3)[C@H](c3ccccc3)N1[C@@H]2c1ccccc1OCCO | 1.55 | 1.01 (inactive) | -1.22 (inactive) | 1.98 (inactive) | 3.02 | 0.87 (inactive) | 1.15 | 1.5 | 1.06 | 0.417 | 1.33 | 0.854 | 1.14 | -1.09 (inactive) | 0.536 | 1.3 | 0.846 | 1.44 | 0.865 | 1.75
COc1ccc(CCNC(=O)[C@@]2(C)c3ccccc3C(=O)N(Cc3ccc(OC(F)(F)F)cc3)[C@H]2c2ccc(CO)cc2)cc1 | 1.55 | -0.219 (inactive) | -0.553 (inactive) | 0.997 (inactive) | 2.25 | -0.663 (inactive) | -0.403 | 1.11 | 0.743 | 0.686 | 0.738 | 0.781 | -0.325 | -0.383 (inactive) | 1.19 | 1.3 | 0.743 | 0.286 | 1 | -0.307
CC(C)N1C(=O)[C@@]2(Cc3ccccc31)c1ccccc1C(=O)N(Cc1ccccc1)[C@H]2c1ccc(CO)cc1 | -0.0364 | 1.43 (inactive) | 0.555 (inactive) | -0.204 (inactive) | 0.0342 | 0.365 (inactive) | -0.578 | 0.209 | -0.508 | -0.424 | 0.0154 | -1.02 | -1.01 | 0.144 (inactive) | 0.368 | 0.241 | -0.162 | 0.245 | 0.355 | 0.931
Cc1ccc(S[C@]2(C(=O)NCc3ccccc3)CC(=O)N(Cc3ccccc3Cl)[C@@H]2c2ccc(CO)cc2)cc1 | 1.17 | 0.373 (inactive) | -0.0114 (inactive) | 0.227 (inactive) | 2.07 | -2.31 (inactive) | 0.145 | -0.761 | -0.0303 | -0.258 | 1.07 | 0.169 | 0.603 | -0.419 (inactive) | -0.35 | 0.165 | -1.31 | -0.648 | -0.743 | 0.0073
CC(C)c1ccc(NN2C(C(O)C3=C[C@H]4C[C@@H](C3)C4(C)C)C=CC3C(=O)N(c4ccccc4)C(=O)C32)cc1 (stereo not given in full) | 1.32 | 0.191 (inactive) | -0.0249 (inactive) | 0.264 (inactive) | 2.6 | -0.661 (inactive) | 0.363 | 0.501 | 1.08 | 0.114 | 0.969 | 0.886 | 0.665 | -0.0409 (inactive) | 0.409 | 0.577 | 0.366 | 0.827 | 0.245 | 0.829
[N-]=[N+]=Nc1ccccc1C[C@]1(C(N)=O)COC(c2ccc(OCCCO)cc2)=N1 | -0.0424 | -0.684 (inactive) | -0.846 (inactive) | 0.0643 (inactive) | 2.84 | 0.0474 (inactive) | 0.538 | -0.863 | -0.0154 | 0.516 | 0.219 | 1.07 | 1.04 | -0.32 (inactive) | -0.128 | -0.51 | -0.969 | -1.16 | -1.18 | 1.13
N#Cc1ccc(NN2C(C(O)c3ccc(B(O)O)cc3)C=CC3CN(c4ccccc4)C(=O)C32)cc1 (stereo not given) | -0.188 | 0.587 (inactive) | 0.896 (inactive) | 1.88 (inactive) | 0.847 | 1.28 (inactive) | -0.0576 | -0.345 | 0.0787 | -0.0828 | 0.35 | 0.0933 | 0.584 | 0.441 (inactive) | -0.792 | -0.824 | -0.533 | -0.172 | -0.445 | 0.462
CC(C)(C)OC(=O)N1[C@@H](C=C(Br)Br)COC1(C)C | 0.656 | -2.93 (inactive) | -6.61 (inactive) | -1.27 (inactive) | 0.546 | 1.74 (inactive) | -0.0815 | 0.462 | 0.668 | -0.0954 | 0.395 | -0.16 | -0.282 | 0.104 (inactive) | 0.382 | 0.901 | 0.614 | 0.164 | 0.393 | 0.29
C=C(COC)/C(=C/C[C@@H](OC(=O)c1ccncc1)c1ccccc1OCCO)c1cnc2ccccc2c1 | 1.54 | -0.564 (inactive) | -1.61 (inactive) | 0.698 (inactive) | 2.03 | 1.1 (inactive) | -0.0304 | 1.95 | 1.02 | 0.0533 | 0.247 | -0.0501 | 0.0321 | 0.488 (inactive) | 1.47 | 1.29 | 1.3 | 1.59 | 0.651 | 1.61
